Test results taken from PubChem BioAssay (NCATS).
Inconclusive results are not listed. Active and inactive are the calls of the source. Calls come from the whole dose curve; as a rule, active = well fitted inhibition curve with a large enough effect; inconclusive = small, poorly fitted or top-dose-only effect; inactive = flat fitted curve, though single readings scatter.

Molecular target: Calcium and integrin-binding protein 1 (Homo sapiens) (UniProt Q99828)
Assay: Primary qHTS for Identification of Calcium Integrin Binding Protein 1 (CIB1) Competitor (AID 1508620);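 note: GST tagged CIB1 binding a fluorescein labelled alphaIIb integrin peptide tracer; top concentration of the series differs between compounds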
Details: CIB1-GST / FITC-alphaIIb peptide fluorescence polarization; series mostly up to 114 µM; activity change, negative = inhibition: at the top concentration
Summary of the method: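 CIB1-GST (1 uM final) and compound incubated 15 min at room temperature before adding FITC-alphaIIb peptide tracer (100 nM final). Competition for binding read by fluorescence polarization (ex 480, em 540) after another 15 min at room temperature.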
% is set by controls: 0 for no effect and ±100 for the full control effect.

Chain of Calcium and integrin-binding protein 1 (Homo sapiens) (Q99828 whole entry, looked up): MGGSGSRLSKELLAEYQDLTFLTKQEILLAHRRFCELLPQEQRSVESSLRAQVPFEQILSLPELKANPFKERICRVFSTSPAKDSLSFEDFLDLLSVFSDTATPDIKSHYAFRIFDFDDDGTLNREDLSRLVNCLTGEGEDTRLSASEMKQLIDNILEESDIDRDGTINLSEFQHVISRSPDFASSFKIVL

Row | Compound | activity change, negative = inhibition
1 | CCCCCCCOc1cc2c(cc1/C(C)=C/c1ccc(C(=O)O)cc1)C(C)(C)CCS2(=O)=O | 17.6% (inactive)
2 | C=C1C(=O)OC2/C=C(/C)C3=CC(=O)C(C)(CC(OC(=O)/C(C)=C/COC(C)=O)C12)O3 (stereo unspecified) | -8.21% [at 57.7 µM] (inactive)
3 | C=C(C)C1CCC2(C(=O)O)CCC3(C)C(CCC4C5(C)C(C=O)C(O)C(C)(C)C5CCC43C)C12 (stereo unspecified) | 0.876% [at 57.7 µM] (inactive)
4 | CC(C)(O)c1ccc2c(c1)ncn2-c1cccc(-c2ccccc2C#N)c1 | -1.66% (inactive)
5 | COC1=CC(=O)O/C1=C(/OC)[C@@H]1O[C@H]1c1ccccc1 | -10.2% (inactive)
6 | CC(/C=C/C(=O)NO)=C\[C@@H](C)C(=O)c1ccc(N(C)C)cc1 | -2.94% (inactive)
7 | O=C(O)c1ccc(N2C(=O)/C(=C/c3ccc(-c4ccc([N+](=O)[O-])cc4)o3)C=C2c2ccccc2)cc1 | -9.56% (inactive)
8 | Cn1c(=O)c2c(ncn2Cc2ccc(C(C)(C)C)cc2)n(C)c1=O | -2.72% (inactive)
9 | C=C1C(=O)O[C@@H]2C[C@@]3(C)CCCC(=C)[C@]3(O)C[C@H]12 | -0.519% (inactive)
10 | C[C@@H]1O[C@@H](O[C@H]2[C@@H](OC(=O)[C@]34CCC(C)(C)CC3C3=CCC5[C@@]6(C)C[C@H](O)[C@H](O[C@@H]7O[C@H](CO)[C@@H](O)[C@H](O)[C@H]7O[C@@H]7OC[C@@H](O)[C@H](O)[C@H]7O)[C@@](C)(C(=O)O)C6CC[C@@]5(C)[C@]3(C)CC4)OC[C@H](O)[C@@H]2O)[C@H](O)[C@H](O)[C@H]1O[C@@H]1OC[C@@H](O)[C@H](O)[C@H]1O (stereo partly specified) | -5.44% [at 12.4 µM] (inactive)
11 | COc1ccc(C[C@H]2COC(=O)[C@@H]2Cc2ccc(O[C@@H]3O[C@H](CO)[C@@H](O)[C@H](O)[C@H]3O)c(OC)c2)cc1OC | 0.528% [at 57.7 µM] (inactive)
